Compound activity deposited in PubChem BioAssay by National Center for Advancing Translational Sciences (NCATS).
In the library only some 0.88% were active in any assay of this set; here they are far more common.
ERG-DNA inh: ERG Ets/DNA interaction inhibition; P11308; fluorescence polarization, His-ERG Ets domain / labelled DNA; Potency, µM (series often up to 76.9 µM), without a hit: at the top dose FP activity, negative = inhibition, most hits filed as inhibitors; 370,000 compounds, 0.028% hits; AID 624246; active = well fitted inhibition curve with a large enough effect in the polarisation, with a control signal flat; inconclusive = small, poorly fitted or top-dose-only effect, or effect the other way, or a change in a side signal; inactive = no such curve, though single readings can be large or run the other way; the % refers to the polarisation;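 note: polarization taken with two DNA probes labelled with fluorescein and Texas red; % of control where 0% means no effect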
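His-tagged ERG Ets domain (1 uM in the protein solution; 300mM KCl, 50mM Tris-HCl, 1mM EDTA, 1mM DTT, pH 7.5) received compound, then a probe mix of 5 nM fluorescein-DNA and 100nM Texas-615-DNA. Fluorescence polarization was read for both dyes.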
RECQ1 inh-1: RECQ1 (human) helicase inhibition; RECQ1 DNA unwinding, red fluorescence kinetic read; Potency, µM (titrated, usually from 57.3 µM), for the others: top-dose activity, negative = inhibition, most hits filed as inhibitors; 240,000 compounds, 0.54% hits; AID 2549;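 note: plate controls were vehicle for no effect and no enzyme for full effect; nearly all actives have a fitted effect of over 30% in size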
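50 nM RECQ1T1 preincubated 15 min with compound in Tris pH 8.0 buffer with MgCl2, DTT, Tween-20 and 2.5 ug/ml poly(dI-dC); started with 200 nM TAMRA/BHQ-2 forked duplex and 2 mM ATP. Unwinding read as fluorescence (525/598 nm), two reads 2 h apart.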
BLM helicase inh: Bloom syndrome helicase (human) inhibition; 350,000 compounds, 0.2% hits; Potency, µM (series often up to 56.1 µM), without a hit: top-dose activity change, negative = inhibition, most hits filed as inhibitors; recombinant BLM DNA unwinding, fluorescence dequenching; AID 2528;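 note: plate controls were vehicle for no effect and no enzyme for full effect; nearly all actives have a fitted effect of over 35% in size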
GCN5L2 inh: inhibitors of human GCN5L2 histone acetyltransferase; Q92830; GCN5L2 HAT assay, ThioGlo1 CoA-SH fluorescence; Potency, µM (titrated, usually from 58.9 µM), without a hit: at the highest dose activity change, negative = inhibition, most hits filed as inhibitors; 390,000 compounds, 0.21% hits; note: % is set by controls: 0 for no effect and ±100 for the full control effect
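ThioGlo1-coupled HAT assay: 20nM GCN5L2, 70uM acetyl-CoA, 75uM H3(1-25) peptide, pH 7.5. Fluorescence read at 340/540nm at start and after 20 min at room temperature.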
WRN helicase inh: inhibitors of human WRN helicase. 360,000 compounds, 0.46% hits. AID 651768. Potency, µM (series often up to 114 µM), for inactives: at the highest dose activity change, negative = inhibition, actives largely listed as inhibitors. Q14191. WRN helicase unwinding, fluorescent forked duplex, kinetic; note: % is set by controls: 0 for no effect and ±100 for the full control effect; nearly all actives have a fitted effect of over 55% in size
Target sequence (Q14191 whole entry, looked up): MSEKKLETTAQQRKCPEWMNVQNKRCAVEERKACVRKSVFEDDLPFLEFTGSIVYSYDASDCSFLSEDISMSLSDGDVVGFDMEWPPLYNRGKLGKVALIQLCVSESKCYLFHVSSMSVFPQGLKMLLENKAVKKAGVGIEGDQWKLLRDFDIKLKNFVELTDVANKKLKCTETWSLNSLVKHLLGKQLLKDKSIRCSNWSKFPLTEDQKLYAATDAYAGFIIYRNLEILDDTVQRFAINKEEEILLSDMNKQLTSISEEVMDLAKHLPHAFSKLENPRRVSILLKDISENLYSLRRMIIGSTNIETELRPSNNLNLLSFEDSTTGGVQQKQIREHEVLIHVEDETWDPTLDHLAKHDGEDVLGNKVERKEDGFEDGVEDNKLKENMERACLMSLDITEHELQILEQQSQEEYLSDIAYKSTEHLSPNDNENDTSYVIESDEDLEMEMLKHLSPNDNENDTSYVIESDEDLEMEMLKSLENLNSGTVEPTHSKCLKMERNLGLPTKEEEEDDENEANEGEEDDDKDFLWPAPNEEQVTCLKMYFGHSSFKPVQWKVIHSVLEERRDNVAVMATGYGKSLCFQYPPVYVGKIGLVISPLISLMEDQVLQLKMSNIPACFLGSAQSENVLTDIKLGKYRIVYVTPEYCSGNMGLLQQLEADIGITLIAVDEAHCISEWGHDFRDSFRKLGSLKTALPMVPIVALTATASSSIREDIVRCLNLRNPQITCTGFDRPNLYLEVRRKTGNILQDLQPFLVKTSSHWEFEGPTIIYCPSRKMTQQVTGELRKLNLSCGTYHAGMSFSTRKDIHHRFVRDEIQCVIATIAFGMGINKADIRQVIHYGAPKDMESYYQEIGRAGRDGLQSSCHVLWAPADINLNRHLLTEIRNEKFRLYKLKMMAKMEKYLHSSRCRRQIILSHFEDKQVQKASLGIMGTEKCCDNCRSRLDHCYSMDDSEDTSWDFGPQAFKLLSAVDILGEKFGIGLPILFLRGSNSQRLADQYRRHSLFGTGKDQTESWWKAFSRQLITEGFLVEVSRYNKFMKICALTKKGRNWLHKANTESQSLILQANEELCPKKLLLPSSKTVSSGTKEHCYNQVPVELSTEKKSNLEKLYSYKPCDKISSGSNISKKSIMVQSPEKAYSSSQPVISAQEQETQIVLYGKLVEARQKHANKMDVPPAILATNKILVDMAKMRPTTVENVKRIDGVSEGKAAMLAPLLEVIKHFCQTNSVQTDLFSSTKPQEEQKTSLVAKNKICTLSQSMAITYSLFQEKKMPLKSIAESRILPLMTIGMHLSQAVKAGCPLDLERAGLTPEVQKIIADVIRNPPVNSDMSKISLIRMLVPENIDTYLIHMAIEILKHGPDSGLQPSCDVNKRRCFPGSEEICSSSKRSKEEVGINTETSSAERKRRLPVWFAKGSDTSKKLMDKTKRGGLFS
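WRN at 20 nM final preincubated with compound 15 min at room temperature; reaction started with 100 nM fluorophore/quencher forked duplex oligonucleotide and 2 mM ATP final. Unwinding followed kinetically by red fluorescence (ex 525, em 598 nm).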
APE1 inh: APE1 (human) endonuclease inhibition. P27695. Potency, µM (series often up to 65.8 µM), inactives show top-dose activity change, negative = inhibition, usual class: inhibitors. 350,000 compounds, 0.35% hits. AID 2517. recombinant APE1, TAMRA/BHQ-2 abasic DNA cleavage fluorescence;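 note: plate controls were vehicle for no effect and reference inhibitor for full effect; nearly all actives have a fitted effect of over 55% in size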
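Enzyme (0.75 nM final) and test compound are incubated 15 min at room temperature before adding 50 nM quenched THF abasic-site duplex. Cleavage dequenches TAMRA, followed at 525/598 nm over three reads one minute apart.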
RECQ1 conf: confirmation of human RECQ1 helicase inhibitors; shares compounds with RECQ1 inh-1; RECQ1 helicase DNA unwinding, fluorescence; Potency, µM (doses to about 229 µM), for the others: top-dose activity change, negative = inhibition, usual class: inhibitors; 610 compounds, 28% hits; note: % is set by controls: 0 for no effect and ±100 for the full control effect; nearly all actives have a fitted effect of over 45% in size
RECQ1 ADP FP: ADP displacement flagged in RECQ1 inhibitor counter-screen | shares compounds with RECQ1 inh-1 | ADP fluorescence polarization displacement counterscreen | Potency, µM (doses to about 228 µM), inactives show at the highest dose activity change, negative = inhibition, actives largely listed as inhibitors | 530 compounds, 27% hits | AID 2711; note: % is set by controls: 0 for no effect and ±100 for the full control effect; nearly all actives have a fitted effect of over 45% in size
RECQ1 inh-2: blocks human RECQ1 DNA unwinding. recombinant RECQ1 DNA unwinding, red fluorescence. 1,100 compounds, 15% hits. shares compounds with RECQ1 inh-1. Potency, µM (highest dose often 119 µM), without a hit: top-dose activity, negative = inhibition, usual class: inhibitors; note: % is set by controls: 0 for no effect and ±100 for the full control effect; nearly all actives have a fitted effect of over 50% in size
* hit, by the source's call; i = inactive; ? = inconclusive; nt = no result given; + = active, no number; [ ] = remark or other dose. Unless noted, calls come from the whole dose curve; as a rule, active = well fitted curve in the direction sought with a large enough effect; inconclusive = small, poorly fitted or top-dose-only effect, or another doubt; inactive = no such curve, though single readings can be large; an effect the other way counts as inactive or inconclusive. Potency is the fitted concentration of half-maximal effect.

SMILES	ERG-DNA inh	RECQ1 inh-1	BLM helicase inh	GCN5L2 inh	WRN helicase inh	APE1 inh	RECQ1 conf	RECQ1 ADP FP	others
Cn1ccc2cc(S(=O)(=O)N3CCCN(C(=O)Nc4ccccc4Br)CC3)ccc21	-9.8%	nt	2.9%	-4.3%	nt	nt	nt	nt
CN1CC(O)C2=CC(=O)C(=O)C=C21 (centres undefined)	nt	2.82µM*	nt	14.1µM*	nt	0.398µM*	+	10µM*
OC[C@@H]1OC(O)[C@@H](O)[C@H](O)[C@@H]1O (some centres undefined)	nt	-5.6%	-4.7%	-17.9%	nt	-6.5%	nt	nt
O=C(O)CSc1nnc(Cn2c(=O)sc3ccccc32)n1-c1cccc(Cl)c1	3.7%	7.8%	1.0%	-6.5%	-3.6%	-3.2%	1.9%	-2.9%
COC(=O)Nc1ccc(S(=O)(=O)N2CCCCC2C(=O)O)cc1 (centres undefined)	5.9%	i	-3.7%	-5.5%	3.0%	2.0%	-4.1%	8.3%
O=C(O)CSc1nnc(Cc2ccccc2)n1-c1ccccc1	1.2%	-2.1%	-0.9%	-11.3%	1.6%	-0.9%	nt	nt
CN[C@H](CC(C)C)C(=O)N[C@H]1C(=O)N[C@@H](CC(N)=O)C(=O)N[C@H]2C(=O)N[C@H]3C(=O)N[C@H](C(=O)N[C@@H](C(=O)O)c4cc(O)cc(O)c4-c4cc3ccc4O)[C@H](O)c3ccc(c(Cl)c3)Oc3cc2cc(c3O[C@@H]2O[C@H](CO)[C@@H](O)[C@H](O)[C@H]2O[C@H]2C[C@](C)(N)C(O)[C@H](C)O2)Oc2ccc(cc2Cl)[C@H]1O (some centres undefined)	nt	nt	nt	nt	nt	19.0%[21 µM]	nt	nt
CN(C)C(=O)c1cn(CCC#N)nc1-c1ccc2ccccc2c1	4.1%	nt	1.9%	-5.1%	24.5%	10.2%	nt	nt
COc1cc(/C=C2\SC(=S)N(NC(=O)c3ccncc3)C2=O)ccc1O	146.7%	14.1µM*	-13.9%	-8.1%	50.1µM*	?	50.1µM*	78.7%[91.9 µM]
COc1ccc(C(=O)Nc2ccc(S(=O)(=O)N3CCCC3)cc2)cc1	23.8%	i	-4.1%	-5.8%	-4.5%	-7.9%	nt	nt
O=C(O)Cn1cccc1C(=O)c1ccccc1	7.1%	?	-6.5%	-8.8%	-13.5%	-4.4%	nt	nt	RECQ1 inh-2=2.4%
CCN(CC)S(=O)(=O)c1ccc(C(=O)NCc2n[nH]c(=S)n2-c2ccc(Cl)c(Cl)c2)cc1	-6.5%	-1.6%	-19.9%	-4.0%	-17.4%	1.2%	-6.6%	7.9%
C=CCn1c(SCC(=O)c2ccc(O)c(O)c2)nnc1-c1cccc(OC)c1	-16.1%	nt	nt	-29.4%	?	-24.4%	nt	nt
CC1CC1C(=O)Nc1nc(-c2cccs2)c(-c2cccs2)s1 (centres undefined)	0.1%	31.6µM*	?	-24.9%	-21.9%[57.1 µM]	-10.5%	nt	nt	RECQ1 inh-2=?
Cc1cc(=O)oc2cc(Nc3ccccc3)ccc12	-5.0%	-8.7%	-0.5%	-13.2%	-0.1%	6.7%	nt	nt
Cc1ccccc1NC(=O)CN1C(=O)S/C(=C\c2ccc(-c3cc(C(=O)O)ccc3C)o2)C1=O	-3.7%	i	-6.7%	-1.9%	?	?	nt	nt
CC(C)(C)c1ccc(/C=N/N2C(=O)CSC2=S)cc1	42.2%	nt	-2.5%	-3.8%	-1.0%	-13.7%	nt	nt
C=CCN1C(=O)CS/C1=N\S(=O)(=O)c1ccc(Cl)cc1	nt	?	-0.5%	11.6%	12.4%	-3.5%	nt	nt	RECQ1 inh-2=-9.7%
O=C(C1=NN[C@@H]2C(=O)N(c3cccc(C(F)(F)F)c3)C(=O)[C@H]12)C(c1ccccc1)c1ccccc1	-8.6%	28.2µM*	-11.7%	7.1%	-1.0%	-7.0%	nt	nt	RECQ1 inh-2=-20.2%
CCN(CC)C(=O)CC(c1ccccc1)c1ccco1 (centres undefined)	7.1%	?	-4.2%	-9.0%	-3.8%	12.2%	nt	nt	RECQ1 inh-2=?
COC1=C(N)C(=O)c2nc(C)ccc2C1=O	0.2%	nt	nt	nt	-32.6%	nt	nt	nt
Cc1cc2nc3ccc(=[N+](C)C)cc-3sc2cc1N	?	15.8µM*	15.8µM*	-11.6%	nt	?	3.55µM*	7.08µM*	RECQ1 inh-2=15.8µM*
Nc1c(/C=C2/C=CC(=O)C(O)=C2)c(=O)nc2sc(CC(=O)N3CCOCC3)nn12	-5.6%	nt	nt	nt	?	nt	nt	nt
COc1ccc(C=C2NC(=S)NC2=O)cc1	9.3%	nt	nt	nt	1.3%	nt	nt	nt
O=C(CCS(=O)(=O)c1ccc(Br)cc1)Nc1ccc(Br)cc1F	-10.5%	35.5µM*	-8.0%	-5.2%	-18.2%	-10.5%	nt	nt	RECQ1 inh-2=?
SMILES	ERG-DNA inh	RECQ1 inh-1	BLM helicase inh	GCN5L2 inh	WRN helicase inh	APE1 inh	RECQ1 conf	RECQ1 ADP FP	others
O=S(=O)(Nc1cccc(-c2ccc(N3CCCCC3)nn2)c1)c1cccc(F)c1	0.0%	nt	-3.1%	-23.9%	nt	nt	nt	nt
COC(=O)c1ccc(CC(=O)c2c(C)cc(O)cc2O)o1	0.9%	?	-7.8%	-6.3%	?	?	nt	nt	RECQ1 inh-2=?
CC(C)c1ccc(Nc2nc(Nc3ccc(Cl)cc3)nc(N3CCOCC3)n2)cc1	nt	nt	nt	nt	nt	nt	-14.2%[69.1 µM]	nt
Nc1ccc2ccc(O)cc2c1	6.4%	nt	nt	nt	?	nt	nt	nt
COc1ccc(NS(=O)(=O)c2ccc(O)c(NC(=O)c3ccc(S(=O)(=O)N4CCCC4)cc3)c2)cc1	-17.6%	4.6%	-5.7%	-6.2%	-1.9%	-2.2%	8.2%	4.5%
O=C(O)c1ccccc1-c1c2ccc(=O)cc-2oc2cc(O)ccc12	nt	31.6µM*	31.6µM*	?	nt	28.2µM*	112µM*	0.501µM*	RECQ1 inh-2=79.4µM*
O=C(Cn1cc(S(=O)(=O)Cc2ccc(F)cc2)c2ccccc21)NCc1ccccc1	9.0%	nt	-2.8%	-22.6%	nt	nt	nt	nt
c1nc2nc(Nc3ccc(N4CCOCC4)cc3)nc(NC3CCCCC3)c2[nH]1	nt	-19.1%	-10.2%	-12.2%	nt	-4.5%	nt	nt
